Some test systems named below: DU-145 prostate; K-562 leukemia; MALME-3M melanoma; MDA-MB-231 breast; RXF 393 renal; SF-268 CNS; SF-295 CNS; SF-539 CNS; UACC-257 melanoma; M14 melanoma; HCT-15 colon; HT29 colon; SNB-75 CNS; SNB-19 CNS; U251 CNS; PC-3 prostate; UACC-62 melanoma; LOX IMVI melanoma; SK-MEL-28 melanoma; SK-MEL-5 melanoma.
What all share (assay): NCI-60 one-dose screen, 48 h (100 = growth as untreated, 0 = no growth, -100 = all killed)
Holding throughout (conditions): 10 µM unless noted

Molecules are shown by their SMILES. About 83,000 compounds went through this panel and 20% of them were active in at least one assay; those are over-represented in the sample as a whole.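 Each cell line was grown in a 96-well plate and treated with one concentration of compound for 48 hours. Values below 10 were considered active.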 Values without a mark were called inactive. Calls of active or inactive are those of the source.

As to `COCCN(C(=O)c1ccc(F)cc1F)c1c(N)n(Cc2ccccc2)c(=O)[nH]c1=O`, the growth with DU-145 prostate is 120%; in the experiment with K-562 leukemia it was 96.6%; in the experiment with MALME-3M melanoma, 120%; with MDA-MB-231 breast, 106%; in the experiment with RXF 393 renal, 101%; in the experiment on SF-268 CNS it was 111%. In addition, the growth in the experiment with SF-295 CNS is 108%; in the experiment on SF-539 CNS, 108%; in the experiment on UACC-257 melanoma, 106%; with M14 melanoma, 112%; in the experiment on HCT-15 colon it was 98.8%; with HT29 colon, 104%. Also, the growth was 105% in the experiment on SNB-75 CNS; 106% with SNB-19 CNS; 100% in the experiment on U251 CNS; 97.4% in the experiment with PC-3 prostate; 94.3% with UACC-62 melanoma; 99.3% in the experiment on LOX IMVI melanoma. In addition, the growth with SK-MEL-28 melanoma was 114%.
For the compound `COC(=O)[C@]12CC[C@@H](C)[C@H](C)[C@@H]1C1=CC[C@@H]3[C@@]4(C)C(C=O)=C[C@@](C)(COS(C)(=O)=O)C4[C@H](O)C[C@@]3(C)[C@]1(C)CC2` (some centres undefined), the growth was -93.6% (active) with DU-145 prostate; 1.48% (active) with K-562 leukemia; -78.6% (active) in the experiment with MALME-3M melanoma; -74.9% (active) in the experiment with MDA-MB-231 breast; -96.4% (active) in the experiment on RXF 393 renal; -74.4% (active) in the experiment with SF-268 CNS. The growth with SF-295 CNS was -87.3% (active); with SF-539 CNS it was -89.6% (active); in the experiment on UACC-257 melanoma, -82.2% (active); with M14 melanoma it was -59.9% (active); in the experiment on HCT-15 colon, -70.3% (active); in the experiment on HT29 colon, -85.2% (active). In addition, the growth was -67.7% (active) in the experiment with SNB-19 CNS; -96.2% (active) in the experiment with U251 CNS; -36% (active) in the experiment with PC-3 prostate; -91.6% (active) in the experiment with SK-MEL-5 melanoma; -38.4% (active) in the experiment on UACC-62 melanoma; -97.3% (active) in the experiment on LOX IMVI melanoma. Moreover, the growth in the experiment on SK-MEL-28 melanoma was -57.7% (active).
With `Cc1ccc(C(=O)COc2cccc(/C=C3\Oc4ccccc4C3=O)c2)cc1`, the growth is 123% in the experiment with DU-145 prostate; 75.8% in the experiment on K-562 leukemia; 106% in the experiment with MALME-3M melanoma; 83.1% in the experiment with MDA-MB-231 breast; 94.5% with RXF 393 renal; 120% in the experiment on SF-268 CNS. Also, the growth with SF-295 CNS is 120%; with SF-539 CNS, 103%; in the experiment with UACC-257 melanoma it was 129%; in the experiment with M14 melanoma, 101%; in the experiment with HCT-15 colon, 105%; in the experiment with HT29 colon, 114%. The growth with SNB-19 CNS was 99.4%; in the experiment with U251 CNS, 99.7%; with PC-3 prostate it was 101%; with SK-MEL-5 melanoma it was 123%; in the experiment on UACC-62 melanoma, 73.2%; in the experiment on LOX IMVI melanoma, 104%. For the same compound, in the experiment on SK-MEL-28 melanoma, the growth was 135%.
With `CNC(=O)NCC1OC(n2cnc3c(NC(=O)Nc4ccccc4)ncnc32)C(O[Si](C)(C)C(C)(C)C)C1CC(=O)N(C)OC` (centres undefined), the growth in the experiment with DU-145 prostate is 25.3%; with K-562 leukemia, 16.1%; in the experiment with MALME-3M melanoma, 12.3%; in the experiment on MDA-MB-231 breast it was 15.2%; in the experiment with RXF 393 renal, -68.2% (active); with SF-268 CNS it was 33.2%. Besides, the growth in the experiment with SF-295 CNS is -41.2% (active); with SF-539 CNS it was 0.123% (active); in the experiment on UACC-257 melanoma it was 5.59% (active); in the experiment on M14 melanoma it was 34.4%; in the experiment on HCT-15 colon, 11.9%; in the experiment with HT29 colon, -25.5% (active). For the same compound, the growth is 37.2% with SNB-19 CNS; -15.2% (active) in the experiment on U251 CNS; -20.8% (active) in the experiment with PC-3 prostate; 25.9% in the experiment with SK-MEL-5 melanoma; 34.4% with UACC-62 melanoma; 18.6% with LOX IMVI melanoma. For the same compound, in the experiment on SK-MEL-28 melanoma, the growth was 7.73% (active).
As to `C[n+]1cc2cc(C(N)=O)[nH]c3c(=N)c(Cl)c(N)c1c23`, the growth in the experiment with DU-145 prostate was 69.7%; in the experiment with K-562 leukemia, 53%; in the experiment on MALME-3M melanoma, 99.1%; with MDA-MB-231 breast, 53.7%; in the experiment on RXF 393 renal, 73.8%; with SF-268 CNS it was 64.8%. Besides, the growth with SF-295 CNS was 74.1%; in the experiment on SF-539 CNS, 90.6%; with UACC-257 melanoma, 45.5%; in the experiment with M14 melanoma, 59.9%; in the experiment on HCT-15 colon, 42.1%; in the experiment on HT29 colon, 35.3%. Further, the growth in the experiment with SNB-19 CNS is 75.1%; with U251 CNS it was 62.2%; in the experiment with PC-3 prostate it was 48.4%; with SK-MEL-5 melanoma, 79.2%; in the experiment on UACC-62 melanoma it was 78%; with SK-MEL-28 melanoma, 109%.
For `O=[N+]([O-])c1ccc(Sc2cccc[n+]2[O-])c2nonc12`, the growth with DU-145 prostate was 50%; in the experiment with K-562 leukemia, -21.7% (active); in the experiment on MALME-3M melanoma, 100%; with MDA-MB-231 breast, 90.4%; in the experiment with RXF 393 renal, 54.5%; with SF-268 CNS it was 58.9%. Moreover, the growth with SF-295 CNS is 89.9%; in the experiment on SF-539 CNS, 93.6%; in the experiment with UACC-257 melanoma, 91.5%; with M14 melanoma, 71.3%; in the experiment with HCT-15 colon it was 73.1%; in the experiment with HT29 colon, 78.2%. Besides, the growth in the experiment with SNB-75 CNS was 80.7%; in the experiment on SNB-19 CNS it was 88.3%; with U251 CNS, 2.22% (active); in the experiment with PC-3 prostate, 41.8%; with UACC-62 melanoma it was 50.6%; in the experiment with LOX IMVI melanoma, 2.14% (active). For the same compound, the growth in the experiment on SK-MEL-28 melanoma was 23.8%.
`NC(=O)c1ccc[n+](Cc2ccc(Cl)cc2Cl)c1`: the growth with DU-145 prostate is 111%; in the experiment with K-562 leukemia, 92.9%; with MALME-3M melanoma, 100%; with MDA-MB-231 breast it was 103%; in the experiment on RXF 393 renal, 118%; in the experiment with SF-268 CNS, 103%. Also, the growth in the experiment with SF-295 CNS was 111%; with SF-539 CNS it was 105%; in the experiment on UACC-257 melanoma it was 72%; with M14 melanoma it was 94.5%; in the experiment with HCT-15 colon, 105%; with HT29 colon it was 91.3%. In addition, the growth was 101% with SNB-19 CNS; 89.6% with U251 CNS; 88.9% with PC-3 prostate; 93.2% with UACC-62 melanoma; 95.8% in the experiment with LOX IMVI melanoma; 108% with SK-MEL-28 melanoma.
In the case of `C[C@H]1[C@H]2[C@H]3CC[C@@H]4[C@@]5(C)C/C(=C/c6ccco6)C(=O)C(C)(C)[C@@H]5CC[C@@]4(C)[C@]3(C)CC[C@]23CO[C@]1(C)[C@@H](C(=O)/C=C\c1ccco1)C3`, the growth in the experiment with DU-145 prostate is 111%; with K-562 leukemia, 93.4%; with MALME-3M melanoma, 23.5%; with MDA-MB-231 breast it was 94.9%; in the experiment on RXF 393 renal it was 98.4%; with SF-268 CNS, 97.3%. The growth in the experiment on SF-295 CNS was 107%; with SF-539 CNS, 93.8%; with UACC-257 melanoma, 31.5%; in the experiment with M14 melanoma, 60.5%; in the experiment on HCT-15 colon it was 112%; in the experiment on HT29 colon it was 105%. Moreover, the growth in the experiment on SNB-75 CNS was 88.2%; with SNB-19 CNS it was 91.8%; in the experiment with U251 CNS, 83.4%; in the experiment with PC-3 prostate, 79.7%; in the experiment with UACC-62 melanoma it was 26%; in the experiment on SK-MEL-28 melanoma, 43.9%.

These data come from PubChem BioAssay (NCI).
